Results from PubChem BioAssay AID686978 (National Center for Advancing Translational Sciences (NCATS), 2013).
About 64,000 (15%) of roughly 420,000 compounds were called active. Inconclusive results (about 27%) are left out. The call rests on the fitted dose curve; in most records, active means well fitted inhibition curve with a large enough effect; inconclusive means small, poorly fitted or top-dose-only effect; inactive means flat fitted curve, though single readings scatter. The list is a sample of the results. Where a call stands in place of a potency, no number is given.

experiment: qHTS for Inhibitors of human tyrosyl-DNA phosphodiesterase 1 (TDP1): qHTS in cells in absence of CPT; settings: DT40 Tdp1-/- hTDP1 cells, no CPT, ATP luminescence, 48 h; activity change, negative = growth inhibition: at 46.2 µM (top of the series); further: nearly all actives have a fitted effect of over 55% in size
Summary of the method: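 Growth of hTDP1-complemented DT40 Tdp1-knockout cells is measured by ATP luminescence after at least 48 hr compound exposure at 37 °C, with DMSO substituting for the 20 nM CPT used in the parallel screen.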
Potency means the concentration at half of the fitted maximal effect.

Compound	Potency
Cc1c(CCO)c(=O)n(-c2ccccc2)n1S(=O)(=O)c1ccc(F)cc1	inactive
CCOC(=O)C1C(C)C(C(C)(C)C)N(S(=O)(=O)c2ccc(C)cc2)C1c1ccccc1 (stereo not given)	16.4 µM (active)
Cc1cccn2c(=O)nc(SCC(=O)NCc3ccccc3Cl)nc12	inactive
O=C(CN1CCN(c2ccc(F)cc2)CC1)Nc1ccccc1	inactive
Cc1ccc2nc(SCC(=O)N3CCN(c4ccccc4)CC3)nc(=O)n2c1	inactive
O=C(COC(=O)c1c(Cl)cccc1Cl)Nc1cccc(S(=O)(=O)NC2=NCCCCC2)c1	inactive
CCC(C)C(=O)Nc1cc([N+](=O)[O-])ccc1Cl (stereo not given)	inactive
CCc1nn(CC(=O)Nc2cc(C)cc(C)c2)c(=O)c2cc3sccc3n12	5.17 µM (active)
Cc1ccc2c(=O)c(C(=O)c3cccc(Cl)c3)cn(CC(=O)NCc3ccccc3)c2n1	inactive
Cn1c2ccccc2c(=O)c2c(=O)n(Cc3ccco3)c(COc3ccccc3)nc21	14.6 µM (active)
CCCCOc1ccc(Cl)cc1CSc1nncn1N	inactive
Cc1ccc(C)c(N2CCN(C(=O)CCc3c(C)nc4c(c3C)c(=O)n(C)c(=O)n4C)CC2)c1	inactive
Cc1cc(C)cc(NC(=O)COc2coc(CN3CCN(c4ccccc4)CC3)cc2=O)c1	inactive
CC1CCCCC1NCC(=O)Nc1ccccc1C(=O)Nc1ccccc1 (stereo not given)	14.6 µM (active)
COc1ccc(-c2[nH]ncc2CN(C)Cc2cc(C)[nH]n2)c(F)c1	inactive
O=C(Nc1cccc(-c2nc3ccccc3o2)c1)c1cccc(Br)c1	20.6 µM (active)
CCC(C)[C@H](NC(=O)N1c2ccccc2NC(=O)[C@@H]1C(C)C)C(=O)N[C@@H](Cc1ccccc1)C(=O)O (stereo not given in full)	inactive
O=C(CCCn1c(=O)[nH]c2cc(Cl)ccc2c1=O)NCCN1CCN(c2ccccc2)CC1	23.1 µM (active)
Brc1ccc2ncnc(NCc3cccnc3)c2c1	20.6 µM (active)
O=C(CCn1nnc2ccccc2c1=O)N[C@@H](Cc1c[nH]c2ccccc12)C(=O)O	inactive
COCCOC(=O)C1=C(C)Nc2nc(C)nn2C1c1ccccc1 (stereo not given)	inactive
COc1ccc(OC)c(NC(=O)C2CCCN2S(=O)(=O)c2cccc3nsnc23)c1 (stereo not given)	inactive
CCC1=[N+]([O-])C(C)(/C(C)=N\O)N(O)C1(C)C (stereo not given)	inactive
CCOc1ccc(Nc2oc(/C=C/c3ccc(F)cc3)nc2C#N)cc1	inactive
CCCCCOC(=O)c1ccc(N2C(=O)C3C4C=CC(C4)C3C2=O)cc1 (stereo not given)	inactive
Cc1cccc(C)c1OCC(=O)NC(Cc1c[nH]c2ccccc12)C(=O)O (stereo not given)	inactive
Oc1ccc2ccc3cccc[n+]3c2c1	inactive

Compound	Potency
Brc1cccc[n+]1Cc1cccc(C[n+]2ccccc2Br)c1	20 µM (active)
COC1=CC(=O)OC(C)(c2ccccc2)C1 (stereo not given)	inactive
COc1cc(OC)cc(-c2nc(=S)n3ccsc3n2)c1	inactive
C=CCc1cc(C)ccc1OCCCn1ccnc1	inactive
CN(C)c1ncc2nc(-c3ccc(F)cc3)c(=O)n(Cc3ccc(F)cc3)c2n1	inactive
Cc1ccc(N/N=C2\COC(C)(C)CC2=O)cc1	inactive
COc1ccc(NC(=O)N(C)C[C@@H]2OCc3cn(nn3)CCCC(=O)N([C@H](C)CO)C[C@H]2C)c(OC)c1	inactive
Cc1cccc(N=C2SC(C)CN2C(=O)CN2C(=O)NC3(CCCC3)C2=O)c1 (stereo not given)	inactive
O=C1CCC(=O)N1c1ccc(NCCc2ccccc2F)c([N+](=O)[O-])c1	inactive
Cc1ccc(CNC(=O)CN2CCN(Cc3ccc(Cl)cc3)C2=O)cc1	inactive
CN(C)CCCN(Cc1cc2cc3c(cc2[nH]c1=O)OCCO3)C(=O)NC1CCCCC1	inactive
CCOCCCNC(=O)c1cn(CC(C)C)c(=O)c2c1c1ccccc1n2C	inactive
CC1CCN(C(=O)COC(=O)c2cc(=O)[nH]c3ccccc23)CC1	inactive
Cc1ccc(-c2noc(CNC(=O)c3ccoc3C)n2)cc1	inactive
O=C(CNC(=O)Cc1ccccc1)N=Nc1c(O)[nH]c2ccc(Br)cc12	inactive
NC(=O)c1ccc(NC(=O)COC(=O)c2ccc([N+](=O)[O-])cc2)cc1	inactive
CC1CC(C)CN(CC(=O)Nc2ccc(S(N)(=O)=O)cc2)C1 (stereo not given)	inactive
C#CCSc1nnc(-c2sc3ccccc3c2Cl)o1	inactive
NS(=O)(=O)c1ccc(NC(=O)CSc2nnc3c(n2)[nH]c2ccccc23)cc1	inactive
COc1ccc(OCC(=O)N2CCN(C(=O)c3cccs3)CC2)cc1	inactive
O=C(c1ccco1)N1CCN(CC(=O)N(C2CCCCC2)C2CCS(=O)(=O)C2)CC1 (stereo not given)	inactive
CC(=O)c1c(C)n(-c2ccc(C)cc2)c2ccc(O)cc12	inactive
O=C(NCCCN1CCN(C2CCCCC2)CC1)Nc1ccccc1C(F)(F)F	inactive
Cc1ccc2nc(-c3cccc(Br)c3)cc(C(=O)Nn3cnnc3)c2c1	inactive
COc1cccc(-n2c(Cc3cc(=O)[nH]c(=O)[nH]3)nnc2SCC(=O)Nc2ccccc2)c1	inactive
CC12CN(NC(=O)c3ccc(Cl)cc3)C3(C#N)CC1CCC23C (stereo not given)	inactive
COc1ccc(NC(=O)CN2C(=O)CSC2=O)cc1	inactive

Compound	Potency
COc1ccc(Br)cc1/C=N/n1c(C)nnc1C	inactive
Cc1ccnc(NC(=O)CCNS(=O)(=O)c2ccc(C)c(C)c2)c1	inactive
COc1cccc(NC(=O)CCNS(=O)(=O)c2ccc3c(c2)oc(=O)n3C)c1	inactive
NC(=O)Cn1nc([N+](=O)[O-])nc1Oc1ccc(Br)cc1	inactive
Nc1nc(SCc2ccc([N+](=O)[O-])cc2)c2ncn(C3OC(CO)C(O)C3O)c2n1 (stereo not given)	inactive
CCOC(=O)c1cnc(SCC(=O)NCc2ccco2)nc1N	inactive
COc1ccc(C(=O)Nc2ccccc2C(=O)N/N=C/c2ccc(O)c(OC)c2)cc1	20.6 µM (active)
Cc1cc(C)c(C)c(S(=O)(=O)Nc2cccnc2)c1C	inactive
O=S(=O)(Nc1ccccc1)c1ccc(NS(=O)(=O)c2cccs2)cc1	inactive
CCCCN(C(=O)CCNC(=O)NC12CC3CC(CC(C3)C1)C2)c1c(N)n(CCCC)c(=O)[nH]c1=O	inactive
Cc1noc(C)c1NC(=O)Nc1cccc2c1O[C@H](CN(C)C(=O)Nc1ccccc1)[C@@H](C)CN([C@H](C)CO)C2=O	inactive
COc1ccccc1CCNC(=O)c1cnccn1	inactive
COc1ccc(C(=O)Nc2ccc(S(=O)(=O)Nc3onc(C)c3C)cc2)cc1OC	inactive
CCc1cccc2c(=O)c(C(=O)NCCCOC)c[nH]c12	inactive
COc1cc(NC(=O)c2ccc(CNc3c(N4CCCC4)c(=O)c3=O)cc2)cc(OC)c1OC	inactive
CCCCNCCS(=O)(=O)NCc1ccccc1	inactive
O=c1oc2ccc(C#CC3(O)CCCCC3)cc2cc1-n1cc(-c2ccsc2)nn1	inactive
COc1ccc(N2CC(C(=O)NCCN3C(=O)S/C(=C\c4cccnc4)C3=O)CC2=O)c(OC)c1 (stereo not given)	inactive
CCCCN1CCNC1=S	inactive
O=C(CN1CCC(O)(c2ccccc2)CC1)Nc1ccc2c(c1)OCCO2	inactive
O=C(NCCN1CCOCC1)[C@H](Cc1ccccc1)N1C(=O)c2ccccc2C1=O	inactive
COc1ccc(/C=C(\NC(=O)c2ccccc2)C(=O)NCCN2CCOCC2)cc1OC	inactive
O=[N+]([O-])c1ccc(F)cc1Oc1nc(-c2cccnc2)nc2ccccc12	18.4 µM (active)
O=C(Oc1ccc(-c2nc(-c3ccccn3)no2)cc1)c1ccccc1	9.2 µM (active)
CC(/C=C/c1ccco1)=N/NC(=O)C1COc2ccccc2O1 (stereo not given)	16.4 µM (active)
CCOC(=O)/C=C/C(=O)OCC(=O)NC(c1ccccc1)c1ccccc1	8.2 µM (active)
Cc1ccc(OCC(=O)NCCCNC(=O)c2ccco2)cc1C	inactive

Compound	Potency
COC(=O)Cc1c(O)ccn(Cc2cccc(C(F)(F)F)c2)c1=O	inactive
Cc1ccc(CNCc2ccc3c(c2)OCO3)c(C)c1	inactive
Cc1ccc(N2C(=O)c3ccccc3C2(O)c2ncc[nH]2)cc1 (stereo not given)	inactive
CC1=C(c2ccc(F)cc2)S(=O)(=O)N=C1N1CCC(C(=O)NCCc2ccccc2C)CC1	inactive
O=C(c1ccc(Cl)cc1)n1nc(-c2cccnc2)nc1NCc1ccc(F)cc1	inactive
Cn1c(=O)c2c(nc(N/N=C/c3cccs3)n2Cc2ccc(Br)cc2)n(C)c1=O	23.1 µM (active)
CC1=NCCN1S(=O)(=O)c1ccc(Br)c(C)c1	inactive
O=C(N/N=C/c1cccc(OCc2ccccc2)c1)c1ccc(Br)o1	inactive
COc1ccc(-n2c(SC)nc(O)cc2=O)cc1	inactive
c1ccc(-c2[nH]ncc2-c2nc3ccccc3[nH]2)cc1	inactive
CC1(Cc2ccccc2C#N)C(=O)Nc2ccc(-c3ccc4[nH]ccc4c3)cc21 (stereo not given)	4.11 µM (active)
O=C(/C=C/c1ccc(Cl)cc1Cl)NCc1ccco1	inactive
Cc1ccc(-c2cc(C(=O)Oc3ccccc3Cl)no2)cc1C	inactive
O=C(c1cccs1)N1CCN(C(=O)N2CCOCC2)CC1	inactive
O=C(CCS(=O)(=O)c1ccccc1)N(Cc1cccnc1)c1nc2c(F)cccc2s1	2.31 µM (active)
COC(=O)NNC(=O)C1CCC(C)CC1 (stereo not given)	inactive
Cc1ccc(Cc2cncc(O)c2)cc1S(=O)(=O)O	inactive
O=C(NC(=S)Nc1cccc(-c2ccc(CO)o2)c1)c1cccs1	25.9 µM (active)
COC(=O)c1ccc(Cn2c(SCC(=O)N(C)c3ccccc3)nc3ccccc32)cc1	23.1 µM (active)
CSc1ccc(/C=N/N2CCN(Cc3ccccc3Cl)CC2)cc1	inactive
Cc1nc2ccc(C(=O)N3CCSCC3)cc2s1	inactive
COc1ccc(/C=C/C(=O)c2ccc(NS(=O)(=O)c3ccc(C)cc3)cc2)cc1O	20.6 µM (active)
CC(=O)N1Cc2cc(C(=O)NCc3cccc(F)c3)nc(-c3cccc(C4=CCCCC4)c3)c2[C@H]1CCO	16.4 µM (active)
Cn1c(-c2ccc(F)cc2)cnc1SCC(=O)NNC(=O)Cc1ccccc1	inactive
